Assay outcomes: PubChem BioAssay, National Center for Advancing Translational Sciences (NCATS)
KB-V1 cytotox = kills drug-selected multidrug resistant KB-V1 cells. KB-V1 MDR cells viability, CellTiter-Glo, 72 h. Potency, µM (doses to about 46.1 µM), hits mostly cytotoxic. 3.4% of 400,000 active; note: potency is the fitted concentration of half-maximal effect; nearly all actives have a fitted effect of over 60% in size
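qHTS viability screen in drug-selected KB-V1 MDR cells: 72 h compound treatment at 37 degrees C, ATP luminescence end point.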
IL1B secr inh = blocks inflammasome-driven IL-1 beta release. 4.7% of 360,000 active. AID 743279. activity change, % at 57.5 µM. THP-1 LPS/ATP IL-1B secretion, AlphaLISA, 16 h; active compounds read low; in the data active = activity change below about -50%; inconclusive = mostly about -30% to -49%
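THP-1 cells pretreated 1 hr with compounds (up to 57.5 uM final), then stimulated with LPS (250 ng/mL final) plus ATP (1.25 mM final); secreted IL-1B measured by AlphaLISA after 16 hr, decreased signal indicating inhibition.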
KB-3-1 tox = kills parental KB-3-1 adenocarcinoma cells; Potency, µM (series often up to 46.1 µM), usual class: cytotoxic; 1.4% of 400,000 active; AID 1347075; KB-3-1 viability, CellTiter-Glo ATP luminescence, 72 h; note: potency is the fitted concentration of half-maximal effect; nearly all actives have a fitted effect of over 60% in size
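Parental KB-3-1 viability, qHTS format: 72 h compound exposure, 37 °C; CellTiter-Glo; media-only wells and DMSO plates as controls; concentration-effect fits on corrected data.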
HT1080 IDH1KD tx = HT-1080 IDH1 knockdown cell toxicity (counter line). HT-1080 IDH1 knockdown viability, ATP luminescence, 48 h. Potency, µM (highest dose often 46.1 µM), for the others: at the top dose activity, negative = toxicity, actives largely listed as cytotoxic. 2% of 360,000 active;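 note: potency is the fitted concentration of half-maximal effect; 0% = DMSO wells and -100% = cell-free medium wells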
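% activity derives from luminescence (CellTiter-Glo), normalised to DMSO and no-cell wells. HT-1080-IDH1KD cells, 750/well, had 48 h compound exposure at 37 °C.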
HT1080-NT tox = kills 2HG-producing HT-1080-NT fibrosarcoma cells; HT-1080-NT fibrosarcoma viability, CellTiter-Glo ATP luminescence, 48 h; Potency, µM (top dose mostly 46.1 µM), without a hit: at the top dose activity, negative = less viability, actives largely listed as cytotoxic; AID 686970; 1.6% of 360,000 active;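 note: NT is the 2HG producing partner of a matched IDH1 knockdown line; potency is the fitted concentration of half-maximal effect; 0% = DMSO-treated cells and -100% = media-only wells without cells; nearly all actives have a fitted effect of over 55% in size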
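Viability by CellTiter-Glo luminescence after 48 h compound exposure at 37C of HT-1080-NT cells (750/well, RPMI, 5% FBS). % activity scaled between DMSO wells and medium-only wells, then curve-fitted and categorized by curve class.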
An asterisk follows results filed as active; i = inactive; ? = inconclusive. An excerpt weighted towards active compounds, which were near 8.8% of everything screened. Unless noted, calls come from the whole dose curve; as a rule, active = well fitted curve in the direction sought with a large enough effect; inconclusive = small, poorly fitted or top-dose-only effect, or another doubt; inactive = no such curve, though single readings can be large; an effect the other way counts as inactive or inconclusive. Unless noted, % is set by controls: 0 for no effect and ±100 for the full control effect.

SMILES | KB-V1 cytotox | IL1B secr inh | KB-3-1 tox | HT1080 IDH1KD tx | HT1080-NT tox
CN(C)CCN(C(=O)c1ccc(C(=O)c2ccccc2)cc1)c1nc2cc3c(cc2s1)OCCO3 | i | 0 | i | 11% | 0%
O=C(c1ccc(OC2CCN(C/C=C/c3ccc(F)cc3)CC2)cc1)N1CCCC1 | i | -71* | i | ? | -12%
CCCCN1C(=O)/C(=C/C=C2\Oc3ccccc3N2CC)SC1=S | i | -5 | i | 15% | -1%
COc1ccc2nc(SCc3cccc(C)c3)nc(C)c2c1 | 16µM* | 0 | i | ? | 18%
COc1cc2c(cc1OC)CN(CCC(=O)c1ccc(Br)cc1)CC2 | i | 0 | i | 23µM* | 26µM*
